This is part of a sample that, as a whole, favours compounds with a hit. Of some 83,000 tested, about 20% had one in any assay.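 Testing used 96-well plates and a 48-hour single-concentration exposure. Example: -40 means 40% of the starting cells died.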 Unmarked numbers belong to inactive results. Activity calls are given as the source filed them. The calls were made as follows: active = growth percent below 10; inactive = the rest.
Tests used:
Test in all cases: NCI-60 one-dose screen, 48 h (100 = growth as untreated, 0 = no growth, -100 = all killed)
Conditions in all cases: 10 µM unless noted
SK-MEL-2 melanoma = system: SK-MEL-2 melanoma
SN12C renal = system: SN12C renal
UO-31 renal = system: UO-31 renal
TK-10 renal = system: TK-10 renal
ACHN renal = system: ACHN renal
CAKI-1 renal = system: CAKI-1 renal
A498 renal = system: A498 renal
CCRF-CEM leukemia = system: CCRF-CEM leukemia
MOLT-4 leukemia = system: MOLT-4 leukemia
SR leukemia = system: SR leukemia
OVCAR-8 ovarian = system: OVCAR-8 ovarian
OVCAR-5 ovarian = system: OVCAR-5 ovarian
OVCAR-4 ovarian = system: OVCAR-4 ovarian
SK-OV-3 ovarian = system: SK-OV-3 ovarian
IGROV1 ovarian = system: IGROV1 ovarian
OVCAR-3 ovarian = system: OVCAR-3 ovarian
HS 578T breast = system: HS 578T breast
NCI/ADR-RES ovarian = system: NCI/ADR-RES ovarian
RPMI-8226 leukemia = system: RPMI-8226 leukemia
EKVX NSCLC = system: EKVX NSCLC

Row | SMILES | growth (SK-MEL-2 melanoma) | growth (SN12C renal) | growth (UO-31 renal) | growth (TK-10 renal) | growth (ACHN renal) | growth (CAKI-1 renal) | growth (A498 renal) | growth (CCRF-CEM leukemia) | growth (MOLT-4 leukemia) | growth (SR leukemia) | growth (OVCAR-8 ovarian) | growth (OVCAR-5 ovarian) | growth (OVCAR-4 ovarian) | growth (SK-OV-3 ovarian) | growth (IGROV1 ovarian) | growth (OVCAR-3 ovarian) | growth (HS 578T breast) | growth (NCI/ADR-RES ovarian) | growth (RPMI-8226 leukemia) | growth (EKVX NSCLC)
1 | NS(=O)(=O)c1ccc(N2CC(c3nc4ccccc4[nH]3)CC2=O)cc1 (stereo not given) | 102% | 97.3% | 76.6% | 128% | 91.9% | 97.3% | 110% | 98.3% | 96.3% | 95.5% | 99.9% | 84.4% | 97.3% | 89.7% | 97.2% | 104% | 98.2% | 103% | – | –
2 | CCCCCCCC[Si](OCC)(OCC)OCC | 102% | 106% | 81.1% | 90.8% | 98.2% | 54.9% | 105% | – | 95.7% | 79.4% | 98.9% | 104% | 103% | 105% | 94.6% | 106% | 109% | 108% | 99.2% | –
3 | COC(=O)[C@H](Cc1cn(C)cn1)NC(=O)[C@@H](NC(=O)Nc1cc(C(F)(F)F)cc(C(F)(F)F)c1)C(C)C | -88.7% [100 µM] (active) | -85.8% [100 µM] (active) | -94.9% [100 µM] (active) | -98.7% [100 µM] (active) | -98.4% [100 µM] (active) | -91.3% [100 µM] (active) | -89.4% [100 µM] (active) | – | -56.2% [100 µM] (active) | -33.5% [100 µM] (active) | -80% [100 µM] (active) | -96.1% [100 µM] (active) | -96.5% [100 µM] (active) | -100% [100 µM] (active) | -70.9% [100 µM] (active) | -97.3% [100 µM] (active) | 0.492% [100 µM] (active) | -21.6% [100 µM] (active) | -42.9% [100 µM] (active) | –
4 | COC(=O)[C@H](Cc1cn(C)cn1)NC(=O)[C@H](C)NC(=O)Nc1cc(C(F)(F)F)cc(C(F)(F)F)c1 | -90.1% [100 µM] (active) | -82.4% [100 µM] (active) | -92.7% [100 µM] (active) | -96.4% [100 µM] (active) | -90% [100 µM] (active) | 73.1% [100 µM] | -88.4% [100 µM] (active) | – | – | -31.1% [100 µM] (active) | -68.1% [100 µM] (active) | -43.8% [100 µM] (active) | -58.3% [100 µM] (active) | -97.5% [100 µM] (active) | -54% [100 µM] (active) | -89.4% [100 µM] (active) | -1.05% [100 µM] (active) | 79.3% [100 µM] | -31.7% [100 µM] (active) | –
5 | CCOC(=O)c1sc(NC(=O)COc2cccc(/C=C3\Cc4ccc(Cl)cc4C3=O)c2)nc1C | – | 105% | -17.4% (active) | 145% | 110% | 84.6% | 133% | 114% | 105% | 114% | – | 101% | 118% | 114% | – | 120% | 110% | 97% | 57.5% | 107%
6 | O=C(CN1CCN(c2ccc(Cl)cc2)CC1)N1CCN(c2nnc(-c3ccc(Cl)cc3)c(-c3ccc(Cl)cc3)n2)CC1 | – | 75.5% | 37.9% | 102% | 68.5% | 168% | 56.9% | 10.4% | -40.9% (active) | – | – | 103% | 74.2% | 111% | 37.7% | 78.4% | 71.7% | 72.9% | 8.48% (active) | 71.2%
7 | CNc1nc(NC2CCCC2)nc(Sc2ccc(OC)cc2)n1 | 9.28% [100 µM] (active) | 28.5% [100 µM] | 12.8% [100 µM] | 42.1% [100 µM] | – | 0.0278% [100 µM] (active) | 10.1% [100 µM] | – | -5.92% [100 µM] (active) | -0.593% [100 µM] (active) | 20.2% [100 µM] | 59.5% [100 µM] | 36.9% [100 µM] | 74.9% [100 µM] | 45.9% [100 µM] | -25.5% [100 µM] (active) | – | 11.9% [100 µM] | -11.2% [100 µM] (active) | –
8 | CCN(CC)CCOCC[C@H]1CC[C@H]2[C@@H]3[C@H](C)Cc4cc(OS(N)(=O)=O)ccc4[C@H]3CC[C@]12C | – | -62.9% (active) | -80.8% (active) | -56.8% (active) | -65.9% (active) | -73.9% (active) | -91.6% (active) | -26.8% (active) | -52.2% (active) | – | – | -50.1% (active) | 8.49% (active) | -94.8% (active) | – | -86.5% (active) | -44.6% (active) | -70.2% (active) | – | -23.4% (active)
9 | N#Cc1ncc(-c2ccc(C(F)(F)F)cc2)c(NC2CCCCCC2)n1 | 7.62% (active) | 19.6% | 5.41% (active) | 58.1% | – | 56.8% | 77.6% | 24.8% | 66.8% | 52.6% | – | 38.8% | 12.6% | 73.6% | 32.5% | 1.17% (active) | 46.5% | 69.8% | – | –
10 | COc1cccc(-c2nc3cc(NC(=O)c4ccc(Cl)c(C#N)c4)ccc3o2)c1 | 63.8% | 40.2% | 34.3% | -12.5% (active) | – | 26.4% | 61.6% | 71.1% | 78.4% | 38.2% | -54.6% (active) | 73.3% | -90.4% (active) | 15.6% | 72.4% | – | 39.1% | 3.74% (active) | -2.38% (active) | –
11 | CCCCCCC(CC#N)(CCC)CCCC (stereo not given) | 123% | 97.8% | 97.6% | 102% | 99% | – | 100% | – | – | 103% | 105% | 97.8% | 114% | 113% | 101% | 119% | 95.3% | 109% | 103% | –
12 | CC(C)=CCNc1ncnc2c1ncn2C1OC(COP(=O)(O)O)C(O)C1O (stereo not given) | 69.4% | 32.4% | 39.6% | – | 28.2% | 16.3% | -7.75% (active) | 11.4% | 6.19% (active) | -15.2% (active) | – | 74.5% | 85.4% | 12.9% | 54.6% | 0.0655% (active) | 63.8% | 39.1% | 109% | –
13 | Cc1sc2nc3c4ccccc4c(NCCCN(C)C)nn3c(=O)c2c1C | – | 53.4% | -91.9% (active) | 78% | 53.5% | 84.4% | 51.8% | -27.9% (active) | -44.9% (active) | – | – | 71% | 65.8% | 65.7% | 23.4% | 59.2% | 71.6% | 66.8% | -56.4% (active) | 75.9%
14 | O=C(c1ccc(Cl)cc1)c1ccc(Cl)cc1 | – | 102% | 108% | 101% | 123% | 115% | 97.7% | 88.6% | 106% | 93.3% | – | 88.7% | 92.4% | 114% | 124% | 105% | 130% | 103% | 115% | 108%
15 | COc1ccc([N+](=O)[O-])c(S(=O)(=O)c2ccc(Cl)cc2)n1 | 92.9% | 74.5% | 51.7% | 81.1% | – | 49.6% | 110% | -11.5% (active) | 2.58% (active) | -16% (active) | 71.7% | 77.1% | 68.7% | 97.2% | 97.1% | 36.6% | 97.9% | 81.3% | 34.9% | –
